Rows were chosen to be rich in hits. Some 11% of all compounds tested hit in one or more screens of this group.
JMJD2A Tudor – qHTS Assay for Inhibitors of JMJD2A-Tudor Domain | Lysine-specific demethylase 4A (Homo sapiens), O75164 | Potency, µM (titrated, usually from 114 µM), without a hit: at the top dose activity change, negative = inhibition, actives largely listed as inhibitors | 390,000 tested, 4.4% active | AID 504339, 2011 | AlphaScreen JMJD2A-Tudor / H3K4me3 peptide binding; further: on the % scale 0 is the no-effect control and ±100 the full control effect; nearly all actives have a fitted effect of over 50% in size
VDR inhibitor – Inhibitors of the vitamin D receptor (VDR): qHTS; VDR-SRC2-3 peptide fluorescence polarization, 2 h; Potency, µM, without a hit: max response, negative = inhibition, most hits filed as inhibitors; 400,000 tested, 0.93% active; AID 504847, 2011; further: on the % scale 0 is the no-effect control and ±100 the full control effect
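VDR–SRC2-3 interaction, FP format. Cmpds 23 nl via pintool, brief spin, 2 h ambient incubation.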
PLK1 PBD inh – qHTS for Inhibitors of PLK1-PDB (polo-like kinase 1 - polo-box domain): Primary Screen; 360,000 tested, 2.8% active; AID 720504, 2013; Potency, µM, without a hit: max response, negative = inhibition, usual class: inhibitors; Plk1 PBD binding of FITC phosphopeptide, fluorescence polarization; further: series mostly up to about 57 µM; on the % scale 0 is the no-effect control and ±100 the full control effect; nearly all actives have a fitted effect of over 65% in size
BAZ2B block – qHTS Assay for Inhibitors of BAZ2B; 360,000 tested, 4.4% active; Potency, µM (series often up to 114 µM), inactives show at the top dose activity change, negative = inhibition, hits mostly inhibitors; AlphaScreen BAZ2B-H3K14Ac peptide displacement; AID 504333, 2011; Bromodomain adjacent to zinc finger domain protein 2B (Homo sapiens), Q9UIF8; further: on the % scale 0 is the no-effect control and ±100 the full control effect; nearly all actives have a fitted effect of over 60% in size
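AlphaScreen displacement of biotin-H3(5-23)K14Ac peptide (50 nM final) from BAZ2B (50 nM final) in PBS pH 7.4, 0.01% Tween-20; complex preformed 30 min RT, then compounds (top 110 uM) 30 min RT, beads 20 min dark.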
G9a block – qHTS Assay for Inhibitors of Histone Lysine Methyltransferase G9a | Histone-lysine N-methyltransferase EHMT2 (Homo sapiens), Q96KQ7 | G9a H3K9 monomethylation, AlphaScreen, 2 h | Potency, µM (top dose mostly 102 µM), for inactives: top-dose activity, negative = inhibition, most hits filed as inhibitors | 350,000 tested, 8.8% active | AID 504332, 2011; further: on the % scale 0 is the no-effect control and ±100 the full control effect; nearly all actives have a fitted effect of over 75% in size
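Signal arises when biotinylated H3K9 peptide, once monomethylated, bridges streptavidin donor and antibody-captured acceptor beads. Enzyme at 20 nM was preincubated 15 min with test compounds; peptide 500 nM and SAM 20 uM then reacted for 2 h.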
HP1b chromo inh – HTS for Inhibitors of HP1-beta Chromodomain Interactions with Methylated Histone Tails | Chromobox protein homolog 1 (Homo sapiens), P83916 | AlphaScreen HP1-beta / biotin-H3K9me3 peptide binding | 390,000 tested, 0.56% active | Potency, µM (doses to about 114 µM), inactives show top-dose activity change, negative = inhibition, most hits filed as inhibitors; further: nearly all actives have a fitted effect of over 70% in size
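AlphaScreen: HP1-beta (50 nM) preformed 30 min with biotin-H3(1-18)K9me3 peptide (50 nM) in PBS pH 7.4, 0.01% Tween-20. Compound added for 30 min at RT, then streptavidin donor/nickel chelate acceptor beads (10 ug/mL) for 30 min.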
The depositor's hits bear a star; ? = inconclusive; . = no result shown; [ ] = dose if it differs, or a comment. The call rests on the fitted dose curve; in most records, active means well fitted curve in the direction sought with a large enough effect; inconclusive means small, poorly fitted or top-dose-only effect, or another doubt; inactive means no such curve, though single readings can be large; an effect the other way counts as inactive or inconclusive. Potency means the concentration at half of the fitted maximal effect.

SMILES | JMJD2A Tudor | VDR inhibitor | PLK1 PBD inh | BAZ2B block | G9a block | HP1b chromo inh
O=C(O)CN1CCN(Cc2ccc(F)cc2Cl)C1=O | -12% | -21% | -10% | -31% | 25µM* | 23%
CC1=NN(C(N)=S)C(=O)C1N=Nc1ccccc1C(=O)O (stereo not drawn) | 1% | 7% | -7% | -14% | 6% | 46%
COCCSc1ccccc1C(=O)Nc1ccc([N+](=O)[O-])cc1OC | -13% | 4% | 5% | -29% | 22µM* | 17%
COc1ccc(Br)cc1S(=O)(=O)Nc1ncn[nH]1 | -11% | -3% | -7% | -11% | 1% | 38%
O=C(O)c1cc(O)c2c(c1)[C@H]([C@H]1c3cc(C(=O)O)cc(O)c3C(=O)c3c(O[C@@H]4O[C@H](CO)[C@@H](O)[C@H](O)[C@H]4O)cccc31)c1cccc(OC3O[C@H](CO)[C@@H](O)[C@H](O)[C@H]3O)c1C2=O (stereo partly drawn) | 0.32µM* | ? | 1.7µM* | 0.79µM* | 1.3µM* | ?
Cc1c2cnn(CC(=O)NC(C)C)c(=O)c2c(C)n1Cc1cccc(Cl)c1 | -23% | 6% | . | -15% | 1%[59 µM] | 1%
Cc1ccc(C)c(-n2c(-c3ccc4c(c3)OCO4)n[nH]c2=S)c1 | 25µM* | -7% | -9% | ? | 4µM* | -6%
Cc1cc2c(OCC(O)CNC3CCCCC3)cccc2[nH]1 (stereo not drawn) | ? | 8% | -3% | -32% | ? | 15%
COc1cc(/C=N/NC(=O)c2ccc([N+](=O)[O-])cc2Cl)cc(Br)c1O | -4% | -11% | -4% | 2% | 45µM* | 10%
COc1ccc(/C=N/n2cnn(Cc3ccccc3Cl)c2=S)cc1 | -4% | ? | 27µM* | -34% | 28µM* | ?
Cc1ccc(NC(=O)N2CCCC2C(=O)Nc2ccc3c(c2)OCCO3)cc1 (stereo not drawn) | -14% | 0% | -22% | 3% | 14% | 12%[57 µM]
O=C(Nc1cc(C(F)(F)F)ccc1Cl)C(Sc1n[nH]c(=O)[nH]c1=O)c1ccccc1 (stereo not drawn) | -17% | 8% | -17% | -18% | -35% | 12%
CN(CC(=O)Nc1cccc(F)c1)C(=O)CSc1ccccc1 | -21% | -3% | 15µM* | ? | ? | 10%
CC(=O)Nc1ccc(S(=O)(=O)NN=Cc2ccc(Cl)c(Cl)c2)cc1 | -31% | -7% | -24% | . | . | -7%
O=C(Nc1ccc(F)cc1)c1ccc(Cn2nc(N3CCN(c4ccccc4)CC3)ccc2=O)o1 | ? | 18% | . | -39% | -48%[59 µM] | -11%
N#Cc1cccc(CN2CCC(=O)N([C@H](CO)Cc3ccccc3)CC2)c1 | -24% | -15% | -12% | -6% | . | 46%
Cc1nn(CC(=O)NCc2cccc(F)c2)c(=O)c2cccn12 | 56µM* | 5% | -2% | -13% | . | ?
Nc1ccc(NC(=O)Nc2ccc(N)cc2)cc1 | -10% | -11% | 4% | -17% | ? | 27%
S=c1[nH]nc(-c2ccncc2)n1/N=C/C(Cl)=C\c1ccccc1 | 18µM* | -22% | 6.7µM* | 50µM* | . | -7%
Cc1nn(C)cc1C(=O)/C=C/c1ccc([N+](=O)[O-])cc1 | -9% | -4% | -7% | -19% | -5% | -3%
Cc1ccc(NCc2nnc(SCC(=O)Nc3cccc(O)c3)n2CC2CCCO2)c(C)c1 (stereo not drawn) | ? | 6% | 2% | ? | 56µM* | -8%
O=C(O)c1ccc(-n2cccc2/C=C2/NC(=O)N(c3ccccc3)C2=O)cc1 | 25µM* | -14% | 19µM* | 13µM* | 8.9µM* | 16µM*
O=[N+]([O-])c1cc([N+](=O)[O-])c(Oc2c(F)ccc(F)c2F)cc1NN1CCCCC1 | ? | ? | -12% | ? | 32µM* | ?
O=C(Nc1ccc(O)cc1C(=O)O)c1cccs1 | -10% | 6% | -4% | -36% | ? | 44%
O=C(CCn1cnc2ccccc21)N/N=C/c1ccccc1O | -16% | -8% | 8.4µM* | 6% | 45%[59 µM] | 6%
SMILES | JMJD2A Tudor | VDR inhibitor | PLK1 PBD inh | BAZ2B block | G9a block | HP1b chromo inh
Clc1ccc2[nH]c3c(c2c1)CCc1cn[nH]c1-3 | 79µM* | 8% | -14% | ? | 35µM* | ?
Clc1cccc(OCCN2CCNCC2)c1 | 18µM* | -5% | -13% | -33% | 14µM* | ?
CCc1ccccc1OC[C@@H](O)CN[C@H]1CCCc2ccccc21 | 40µM* | 9% | 2% | ? | 4µM* | 9%
O=S1(=O)N=C(Sc2ccc3c(c2)OCCO3)c2ccccc21 | -26% | . | . | . | . | .
COc1ccc(CC2(CO)CCN(Cc3cccc(OC)c3OC)CC2)cc1 | -15% | 16% | 2% | -14% | 1% | 27%
C=CCN(CC=C)Cc1c(O)ccc2c(=O)c(-c3ccccc3)coc12 | -12% | -1% | -25% | -14% | -5% | 25%
C/C(=N\Nc1ccc(C)c(Cl)c1)c1ccncc1 | ? | -19% | -9% | ? | 22µM* | 23%
O=C(Nc1cnn(Cc2ccc(Cl)cc2Cl)c1)c1noc2c1CCc1ccccc1-2 | -20% | -8% | . | -12% | -41%[59 µM] | 3%
CCOC(=O)C[C@H]1c2ccccc2S(=O)(=O)N1c1cccc(OC)c1 | -22% | 1% | -8% | . | . | 40%
COc1ccc(C(CCN2CCCC(C)C2)c2c(OC)cc(OC)c3c(C)cc(=O)oc23)cc1 (stereo not drawn) | -28% | -9% | -6% | -2% | 8%[59 µM] | 10%
COc1cc(NC(=O)c2ccccc2)c(OC)cc1NC(=O)Cc1cccs1 | 56µM* | 14% | -28% | 32µM* | . | 71µM*
CCOC1CCCC(n2cnc3c(=S)nc[nH]c32)O1 (stereo not drawn) | 18µM* | -9% | -21% | . | . | ?
Cc1ccc(COc2ccc(CNCCCN3CCCCCC3=O)cc2)cc1 | 1.3µM* | -13% | -1% | 35µM* | 14µM* | 32µM*
CCc1n[nH]c(=S)n1/N=C/c1cc(Br)c(OC)cc1OC | ? | -8% | -15% | -5% | 2.5µM* | 20%
COc1ccc([N+](=O)[O-])cc1NS(=O)(=O)c1ccccc1 | -15% | -4% | ? | 0% | 0.79µM* | 11%
O=[N+]([O-])c1cc([N+](=O)[O-])c(Oc2ccc(F)cc2F)cc1NN1CCCCC1 | ? | 1% | 8% | ? | . | 0%
CCCOc1ccc(N2C(=O)CC(NCCNc3ccc(S(=O)(=O)CC)cc3)C2=O)cc1 (stereo not drawn) | 2% | 9% | -3% | -8% | ? | 36%
COc1ccc(S(=O)(=O)NCC(c2ccc(N(C)C)cc2)N2CCCC2)cc1F (stereo not drawn) | -32% | 1% | . | -36% | -1%[12.7 µM] | 0%

Compound activity: PubChem, National Center for Advancing Translational Sciences (NCATS)
